From PubChem BioAssay (Tox21)
Values joined by “and” are separate entries in the source; they are usually repeats but may differ in a detail not shown here. Equal entries are not always repeated. Inconclusive results are not listed. Some structures have more than one record in an assay (separate samples or runs), and their calls can disagree. Active and inactive are the calls of the source. Unless noted, calls follow the shape of the full dose curve.

Key:
[1] = qHTS assay to identify small molecule antagonists of the sonic hedgehog signaling (Shh) pathway (AID 1259369); also: nearly all actives have a fitted effect of over 45% in size; also: potency is read from the fitted curve at half-maximal effect
In short: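 For antagonist detection, the reporter line received test compounds together with conditioned medium, incubated 24hr at 37 C, 5% CO2, then luminescence was recorded following 30min room-temperature luciferase reagent incubation.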

[2] = target: Estrogen receptor beta (Homo sapiens) (UniProt Q92731); experiment: qHTS assay to identify small molecule agonists of the estrogen receptor beta (ER-beta) signaling pathway (AID 1259377; active = well fitted activation curve with a large enough effect in the signal ratio in the repeat runs, not every such curve was filed as active; the % refers to the signal ratio)
Estrogen receptor beta (Homo sapiens), sequence (Q92731 whole entry, looked up): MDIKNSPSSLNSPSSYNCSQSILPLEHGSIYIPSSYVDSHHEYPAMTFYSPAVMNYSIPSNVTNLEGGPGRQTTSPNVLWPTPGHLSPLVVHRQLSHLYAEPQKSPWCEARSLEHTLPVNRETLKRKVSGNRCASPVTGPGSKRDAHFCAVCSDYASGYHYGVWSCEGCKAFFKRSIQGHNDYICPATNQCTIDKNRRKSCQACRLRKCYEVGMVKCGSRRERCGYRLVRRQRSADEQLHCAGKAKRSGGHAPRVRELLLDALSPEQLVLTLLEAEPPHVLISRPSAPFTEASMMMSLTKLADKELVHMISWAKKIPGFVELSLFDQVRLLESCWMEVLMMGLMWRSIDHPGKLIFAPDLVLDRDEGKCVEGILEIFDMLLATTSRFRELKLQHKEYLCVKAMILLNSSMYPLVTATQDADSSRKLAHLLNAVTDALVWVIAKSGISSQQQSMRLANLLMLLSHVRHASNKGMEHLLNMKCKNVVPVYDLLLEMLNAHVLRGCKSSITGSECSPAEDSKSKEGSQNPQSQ
In short: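 ER-beta-UAS-bla HEK293T cells in medium with 2% charcoal-stripped FBS were exposed to compounds for 16 h at 37C. Beta-lactamase reporter activity was read as fluorescence after 2 h with LiveBLAzer B/G FRET substrate at room temperature.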

[3] = qHTS assay to identify small molecule agonists of the androgen receptor (AR) signaling pathway in the presence of an antagonist - cell viability counter screen (AID 1259379; active = well fitted curve in the direction sought with a large enough effect in the repeat runs; an effect the other way counts as inactive or inconclusive; also: nearly all actives have a fitted effect of over 25% in size; also: potency is read from the fitted curve at half-maximal effect)
In short: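 Seed MDA-kb2 at 3,000 cells/well; incubate 5 hr, 37C, 0% CO2. Add nilutamide to 3.0uM final, then pin compounds at 15 concentrations. Incubate 16 hr. Add CellTiter-Fluor at 15 hr, read fluorescence after 1 hr.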

[4] = qHTS assay to identify small molecule agonists of the estrogen receptor beta (ER-beta) signaling pathway - cell viability counter screen (AID 1259380; active = well fitted curve in the direction sought with a large enough effect in the repeat runs; an effect the other way counts as inactive or inconclusive; also: nearly all actives have a fitted effect of over 30% in size; also: potency is read from the fitted curve at half-maximal effect)
In short: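 CellTiter-Glo read, 30 min RT, same wells as bla assay; cells ER-beta-UAS-bla HEK293T; 16 hr compound, 37C; medium 2% charcoal-stripped FBS.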

[5] = qHTS assay to identify small molecule antagonists of the estrogen receptor beta (ER-beta) signaling pathway - cell viability counter screen (AID 1259382; active = well fitted curve in the direction sought with a large enough effect in the repeat runs; an effect the other way counts as inactive or inconclusive; also: nearly all actives have a fitted effect of over 55% in size; also: potency is read from the fitted curve at half-maximal effect)
In short: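 In this multiplexed counter screen, cells were seeded at 2,000 per well in medium with 2% charcoal-stripped FBS and incubated 6 hr before compound and 1nM final E2 were added. Sixteen hours later, ATP-based luminescence reported viability.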

[6] = qHTS assay to identify small molecule agonists or antagonists of the thyroid stimulating hormone receptor (TSHR) signaling pathway - wild type cell line counter screen (AID 1259384)
In short: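 Wild-type HEK293 cells were plated 18 h at 37 C/5% CO2, pin-dosed with compound plus Ro20-1724 medium, held 30 min at room temperature, then given cAMP-d2 and anti-cAMP-cryptate; fluorescence was read after 1 h. Fifteen concentrations, triplicate.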

[7] = target: Thyrotropin receptor (Homo sapiens) (UniProt P16473); experiment: qHTS assay to identify small molecule antagonists of the thyroid stimulating hormone receptor (TSHR) signaling pathway (AID 1259385); also: nearly all actives have a fitted effect of over 20% in size
Thyrotropin receptor (Homo sapiens), sequence (P16473 whole entry, looked up): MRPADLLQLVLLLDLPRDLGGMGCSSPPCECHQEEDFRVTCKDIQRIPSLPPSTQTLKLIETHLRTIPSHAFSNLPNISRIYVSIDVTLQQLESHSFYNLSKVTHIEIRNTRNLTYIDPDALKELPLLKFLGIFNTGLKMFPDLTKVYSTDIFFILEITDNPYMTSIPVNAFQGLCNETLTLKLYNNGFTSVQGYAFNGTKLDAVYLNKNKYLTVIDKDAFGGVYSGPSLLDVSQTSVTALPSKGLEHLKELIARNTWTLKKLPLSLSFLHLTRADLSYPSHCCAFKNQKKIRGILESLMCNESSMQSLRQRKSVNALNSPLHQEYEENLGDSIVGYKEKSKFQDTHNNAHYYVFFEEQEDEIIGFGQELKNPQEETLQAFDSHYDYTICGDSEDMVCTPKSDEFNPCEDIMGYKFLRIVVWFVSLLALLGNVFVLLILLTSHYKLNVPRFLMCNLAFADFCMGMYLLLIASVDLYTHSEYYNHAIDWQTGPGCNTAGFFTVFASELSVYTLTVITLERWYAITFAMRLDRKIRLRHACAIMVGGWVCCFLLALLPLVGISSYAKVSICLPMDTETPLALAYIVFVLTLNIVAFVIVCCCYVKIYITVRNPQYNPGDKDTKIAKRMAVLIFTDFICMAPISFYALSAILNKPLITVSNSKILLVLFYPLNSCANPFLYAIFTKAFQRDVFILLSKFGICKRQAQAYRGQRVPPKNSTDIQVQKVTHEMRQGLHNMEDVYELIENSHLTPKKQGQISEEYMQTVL
In short: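 TSHR-HEK293 cells were plated and held 18 h at 37C/5% CO2, then given compound plus Ro20-1724 and stimulated with TSH at 1.5 ng/mL final. After 30 min at room temperature, cAMP was detected with cAMP-d2/anti-cAMP-cryptate (1 h) by fluorescence.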

[8] = target: Androgen receptor (Homo sapiens) (UniProt P10275); experiment: qHTS assay to identify small molecule agonists of the androgen receptor (AR) signaling pathway in the presence of an antagonist (AID 1259381); also: nearly all actives have a fitted effect of over 15% in size
Androgen receptor (Homo sapiens), sequence (P10275 whole entry, looked up): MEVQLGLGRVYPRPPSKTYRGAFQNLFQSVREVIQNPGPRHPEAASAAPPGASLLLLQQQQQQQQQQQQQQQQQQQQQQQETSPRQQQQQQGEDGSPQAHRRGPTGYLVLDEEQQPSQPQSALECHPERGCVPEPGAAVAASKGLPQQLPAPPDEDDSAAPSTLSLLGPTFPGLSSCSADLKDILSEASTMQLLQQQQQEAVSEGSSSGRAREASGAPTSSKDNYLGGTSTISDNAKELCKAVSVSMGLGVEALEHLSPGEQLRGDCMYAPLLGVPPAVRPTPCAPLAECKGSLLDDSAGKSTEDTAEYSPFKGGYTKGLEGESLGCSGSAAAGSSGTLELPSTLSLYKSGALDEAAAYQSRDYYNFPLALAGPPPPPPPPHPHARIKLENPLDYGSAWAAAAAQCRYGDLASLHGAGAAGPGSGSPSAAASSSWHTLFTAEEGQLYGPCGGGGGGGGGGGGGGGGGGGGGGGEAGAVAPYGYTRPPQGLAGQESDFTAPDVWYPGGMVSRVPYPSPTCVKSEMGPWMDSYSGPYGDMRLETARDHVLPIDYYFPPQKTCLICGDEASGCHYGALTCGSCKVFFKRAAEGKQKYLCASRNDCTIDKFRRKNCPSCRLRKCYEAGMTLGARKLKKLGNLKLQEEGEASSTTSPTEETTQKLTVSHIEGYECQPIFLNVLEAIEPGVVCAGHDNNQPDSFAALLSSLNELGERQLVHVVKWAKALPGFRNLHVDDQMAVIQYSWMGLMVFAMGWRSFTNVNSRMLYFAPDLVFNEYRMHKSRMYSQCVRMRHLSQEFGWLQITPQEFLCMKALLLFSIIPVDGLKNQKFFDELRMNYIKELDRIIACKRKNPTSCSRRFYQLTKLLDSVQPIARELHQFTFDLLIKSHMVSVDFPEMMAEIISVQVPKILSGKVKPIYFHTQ
In short: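 Test compounds at 15 concentrations were incubated for 16hr with MDA-kb2 reporter cells in presence of 3.0uM nilutamide (final). Signal: ONE-Glo luciferase luminescence.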

[9] = target: Estrogen receptor (Homo sapiens) (UniProt P03372); experiment: qHTS assay to identify small molecule agonists of the estrogen receptor alpha (ER-alpha) signaling pathway in the presence of an antagonist (AID 1259383); also: nearly all actives have a fitted effect of over 15% in size; also: potency is read from the fitted curve at half-maximal effect; as to activation: top concentration of the series differs between compounds
Estrogen receptor (Homo sapiens), sequence (P03372 whole entry, looked up): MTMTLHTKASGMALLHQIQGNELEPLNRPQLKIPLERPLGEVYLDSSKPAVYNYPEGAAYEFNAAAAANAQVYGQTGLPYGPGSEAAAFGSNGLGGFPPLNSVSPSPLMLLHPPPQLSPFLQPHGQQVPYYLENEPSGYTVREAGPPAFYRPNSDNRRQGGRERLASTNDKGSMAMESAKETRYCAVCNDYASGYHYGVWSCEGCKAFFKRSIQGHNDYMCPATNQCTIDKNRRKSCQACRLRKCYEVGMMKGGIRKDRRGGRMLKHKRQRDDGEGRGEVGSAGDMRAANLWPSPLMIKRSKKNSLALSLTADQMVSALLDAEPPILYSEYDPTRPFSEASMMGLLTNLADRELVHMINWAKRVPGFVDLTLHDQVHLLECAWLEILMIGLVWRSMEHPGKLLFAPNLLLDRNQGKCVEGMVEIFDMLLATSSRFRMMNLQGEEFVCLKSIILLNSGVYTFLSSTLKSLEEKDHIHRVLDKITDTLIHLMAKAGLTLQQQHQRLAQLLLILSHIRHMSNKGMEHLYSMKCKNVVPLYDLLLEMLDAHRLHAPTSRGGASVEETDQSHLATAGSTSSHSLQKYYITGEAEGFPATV
In short: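 Stably transfected VM7Luc4E2 reporter cells, kept 5 days in charcoal-stripped serum, received ICI-182,780 at 10.0nM final before compound addition. Following 22hr incubation at 37C and 5% CO2, luciferase signal was read by luminescence.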

Measured: Potency

COC(=O)/C=C\C(=O)OC
inactive: [1] | [2] | [3] | [4] | [5] | [6] | [7]

Cc1ccccc1Cl
inactive: [1] | [3] | [4] | [8] | [5] | [9] | [6] | [7]

C[Si](C)(C)N[Si](C)(C)C
inactive: [1] | [2] | [3] | [4] | [5] | [9] | [6] | [7]

Cc1ccc(C(C)C)cc1
inactive: [1] | [3] | [4] | [8] | [5] | [9] | [6] | [7]

CCCCC(CC)COC(=O)c1ccc(C(=O)OCC(CC)CCCC)cc1 (centres undefined)
inactive: [1] | [3] | [4] | [8] | [5]

Nc1cccc(C(F)(F)F)c1
inactive: [1] | [2] | [3] | [4] | [5] | [9] | [6] | [7]

CC/C=C(\C(=O)N[C@@H]1C(=O)N2C(C(=O)OCOC(=O)C(C)(C)C)=C(COC(N)=O)CS[C@H]12)c1csc(N)n1
inactive: [1] | [2] | [3] | [4] | [5] | [9] | [6]

Cc1cc(C)cc(O)c1
active: [1] 1.09 µM
inactive: [2] | [3] | [4] | [5] | [9] | [6] | [7]

NC(=O)NC(N)=O
inactive: [1] | [2] | [3] | [4] | [5] | [9] | [6] | [7]

COc1c(Cl)ccc(Cl)c1C(=O)O
inactive: [1] | [2] | [3] | [4] | [5] | [9] | [6] | [7]

CS(=O)(=O)c1ccc(Cl)cc1
inactive: [1] | [2] | [3] | [4] | [5] | [6] | [7]

CCCOCC(C)O (centres undefined)
inactive: [1] | [3] | [4] | [8] | [5] | [6] | [7]

Cc1cc(CC(=O)O)n(C)c1C(=O)c1ccc(Cl)cc1
inactive: [1] | [2] | [3] | [4] | [5] | [6] | [7]

Cc1nnc(NS(=O)(=O)c2ccc(N)cc2)s1
inactive: [1] | [3] | [4] | [8] | [5] | [9] | [6] | [7]

CCCCCNCCCCC
inactive: [1] | [2] | [3] | [4] | [5] | [6] | [7]

NC1CCCCC1N (centres undefined)
inactive: [1] | [2] | [3] | [4] | [5] | [6]

CCCCCCCCC(=O)O
inactive: [1] | [2] | [3] | [4] | [5] | [9] | [6]

COC(=O)CCCCC(=O)OC
inactive: [1] | [3] | [4] | [5] | [9]

CC(=O)OC[C@H]1O[C@@](COC(C)=O)(O[C@H]2O[C@H](COC(C)=O)[C@@H](OC(C)=O)[C@H](OC(C)=O)[C@H]2OC(C)=O)[C@@H](OC(C)=O)[C@@H]1OC(C)=O
inactive: [1] | [2] | [3] | [4] | [5] | [6]

CN=C(NC#N)NCCSCc1nc[nH]c1C
inactive: [1] | [2] | [3] | [4] | [5] | [9] | [6] | [7]

O=C(Cl)c1ccc(C(=O)Cl)cc1
inactive: [1] | [2] | [3] | [4] | [5] | [9] | [6] | [7]

Cc1cccc(C)c1[N+](=O)[O-]
inactive and 24.3 µM (active): [1]
inactive: [2] | [3] | [4] | [5] | [6]

CC(CN1c2ccccc2Sc2ccccc21)N(C)C (centres undefined)
inactive: [2] | [3] | [6] | [7]
active: [1] 12.3 µM and 27.3 µM and 13.3 µM | [4] 49.1 µM and 24.3 µM and 23.7 µM | [5] 24.6 µM and 21.7 µM and 16.8 µM

N[C@@H](Cc1cc(I)c(Oc2ccc(O)c(I)c2)c(I)c1)C(=O)O
inactive: [1] | [3] | [4] | [5] | [9]

O=C1O[C@H]([C@H](O)CO)C(O)=C1O
inactive: [1] | [3] | [4] | [5] | [6]

CC1(C)C(=O)N(Cl)C(=O)N1Cl
inactive: [1] | [3] | [4] | [5] | [9] | [6] | [7]

Cc1ccc(C)c(S(=O)(=O)O)c1
inactive: [1] | [3] | [4] | [5] | [6] | [7]

NC(N)=S
inactive: [1] | [3] | [4] | [5] | [9] | [6] | [7]

CC(=O)OC(C)(C)C1CC=C(C)CC1 (centres undefined)
inactive: [1] | [3] | [4] | [5] | [9] | [6]

O=C1OC(=O)c2c(Cl)c(Cl)c(Cl)c(Cl)c21
inactive: [1] | [3] | [4] | [5] | [6]

COc1ccc(N)c(OC)c1
inactive: [3] | [5] | [9] | [6] | [7]
inactive and 54.5 µM (active): [4]
active: [1] 9.31 µM

OC1CCCCC1
inactive: [1] | [3] | [4] | [5] | [9] | [6] | [7]

CC1=CC(=O)CC(C)(C)C1
inactive: [1] | [3] | [6] | [7]
14.1 µM (active) and inactive: [5]
active: [4] 6.29 µM

CCOC(=O)CC(=O)OCC
inactive: [1] | [3] | [4] | [5] | [6]

CC[N+](CC)(CC(=O)Nc1c(C)cccc1C)Cc1ccccc1
inactive: [1] | [3] | [4] | [5] | [6] | [7]

CCCOC(=O)NCCCN(C)C
inactive: [1] | [3] | [4] | [5] | [6] | [7]

CCOC(=O)c1ccc(O)cc1
inactive: [1] | [3] | [4] | [5] | [9] | [6]

Cc1ccccc1C=O
inactive: [1] | [3] | [4] | [5] | [9] | [6]

Cc1ncc(CO)c(CO)c1O
inactive: [1] | [3] | [4] | [5] | [6]

c1cnc2c(c1)ccc1cccnc12
inactive: [1] | [6] | [7]
active: [3] 15.5 µM and 30.6 µM and 21.7 µM | [4] 2.43 µM

O=C(O)C1=NN(c2ccc(S(=O)(=O)O)cc2)C(=O)C1
inactive: [1] | [3] | [4] | [5] | [9] | [6]

Cc1cc(C)c(O)c(C)c1
inactive: [1] | [3] | [4] | [5] | [9] | [6]

OB(O)O
inactive: [1] | [3] | [4] | [5] | [9] | [6]

C=C1C[C@]23C[C@@]1(O)CC[C@H]2[C@@]12C=C[C@H](O)[C@@](C)(C(=O)O1)[C@H]2[C@@H]3C(=O)O
inactive: [1] | [3] | [4] | [5] | [6] | [7]

COc1ccc2cc3[n+](cc2c1OC)CCc1cc2c(cc1-3)OCO2
inactive: [1] | [5] | [9]
active: [3] 4.89 µM and 8.41 µM | [4] 48.9 µM

Cc1ccc(Cl)cc1
inactive: [1] | [3] | [4] | [5] | [9] | [6] | [7]

O=C(NCC1CCCCN1)c1cc(OCC(F)(F)F)ccc1OCC(F)(F)F (centres undefined)
inactive: [3] | [4] | [5] | [6] | [7]
19 µM (active) and inactive: [1]

CC(O)CNCC(C)O (centres undefined)
inactive: [1] | [3] | [4] | [5] | [9] | [6] | [7]

Nc1cccc(N)n1
inactive: [1] | [3] | [4] | [5] | [9] | [6]

Clc1cccc(Cl)c1NC1=NCCN1
inactive: [1] | [3] | [4] | [5] | [6]

CC(=O)OC/C=C(\C)CCC=C(C)C
inactive: [1] | [3] | [4] | [5] | [9] | [6]

CC(=O)Nc1ccc(CC(=O)O)cc1
inactive: [1] | [3] | [4] | [5] | [9] | [6]

O=c1n(CCCN2CCN(c3cccc(Cl)c3)CC2)nc2ccccn12
active: [4] 24.3 µM
inactive: [1] | [3] | [5] | [6] | [7]

Oc1ccc(Cc2ccccc2O)cc1
inactive: [3] | [5] | [9] | [6] | [7]
active: [1] 43.3 µM

CC1(C)[C@@H](O[C@H]2O[C@H](C(=O)O)[C@@H](O)[C@H](O)[C@H]2O[C@@H]2O[C@H](C(=O)O)[C@@H](O)[C@H](O)[C@H]2O)CC[C@]2(C)[C@H]3C(=O)C=C4[C@@H]5C[C@@](C)(C(=O)O)CC[C@]5(C)CC[C@@]4(C)[C@]3(C)CC[C@@H]12
inactive: [1] | [3] | [4] | [5] | [6]

O=c1c(O)c(-c2ccc(O)c(O)c2)oc2cc(O)cc(O)c12
48.6 µM (active) and inactive: [3]
24.4 µM (active) and inactive: [9]
inactive: [1] | [4] | [5] | [6] | [7]

CCn1cc(C(=O)O)c(=O)c2cc3c(cc21)OCO3
inactive: [1] | [3] | [4] | [5] | [6] | [7]

Brc1ccc(Oc2ccc(Br)cc2)cc1
inactive: [1] | [3] | [4] | [5] | [6]

O=C(c1ccccc1)c1ccc(O)c(O)c1O
inactive: [4] | [5] | [9] | [6]
active: [1] 54.9 µM

CC(=O)c1nccs1
inactive: [1] | [3] | [4] | [5] | [9] | [6] | [7]

OC[C@H]1O[C@@H](Oc2ccc(O)cc2)[C@H](O)[C@@H](O)[C@@H]1O
inactive: [1] | [3] | [4] | [5] | [9] | [6]
